Only some compounds are listed: those with a hit (about 7.7% of all), similar ones and a draw of the others.
Sm TGR block: S. mansoni TGR enzyme inhibition; Q962Y6; purified TGR, DTNB reduction, TNB absorbance 405 nm; Potency, µM (top dose mostly 114 µM), for the others: at the highest dose activity change, negative = inhibition, actives largely listed as inhibitors; 360,000 tested, 3% active; AID 485364; also: potency is read from the fitted curve at half-maximal effect; nearly all actives have a fitted effect of over 60% in size
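TGR 20 nM + NADPH 100 uM (dispensed conc.), cpd preinc 15 min RT; start with NADPH (500 uM addition) then DTNB (15 mM addition). Kinetic TNB absorbance, 405 nm filter. Four-parameter Hill fit across titration.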
RE007 growth inh: less growth of the S. pombe RE007 Vpr strain | Potency, µM (doses to about 92.2 µM), for the others: at the top dose activity change, negative = less growth, hits mostly inhibitors | S. pombe RE007 Vpr strain, BacTiter-Glo ATP luminescence, 24 h | 360,000 tested, 0.21% active; active = well fitted falling curve with a large enough effect; inconclusive = small, poorly fitted or top-dose-only effect; inactive = no such curve, though single readings can be large or run the other way; also: potency is read from the fitted curve at half-maximal effect; nearly all actives have a fitted effect of over 50% in size
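Fission yeast RE007 carrying one integrated HIV-1 vpr copy, seeded at OD 0.01 in PMG+AL medium with 23 nL pinned compound. Grown 24 h at 30 degrees; viability read by BacTiter-Glo luminescence after 5 min.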
FMDV antiviral: foot and mouth disease virus antiviral activity; AID 1159524; FMDV antiviral cell-based qHTS; 410,000 tested, 1.2% active; Potency, µM (titrated, usually from 57.9 µM), without a hit: at the top dose activity change, negative = inhibition, most hits filed as inhibitors; calls by dose curve; tested in HEK293T cells; also: read-out not given here; potency is read from the fitted curve at half-maximal effect; nearly all actives have a fitted effect of over 45% in size
TbPYK inhibitor: blocks Trypanosoma brucei pyruvate kinase; TbPYK enzyme, Kinase-Glo Plus ATP luminescence, 45 min; Potency, µM (titrated, usually from 76.8 µM), without a hit: at the top dose activity, negative = inhibition, most hits filed as inhibitors; 410,000 tested, 0.12% active; AID 624173; also: potency is read from the fitted curve at half-maximal effect; nearly all actives have a fitted effect of over 50% in size
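Quantitative HTS: titrated library compounds versus trypanosomal pyruvate kinase in TEA buffer (pH 7.2) containing KCl, MgCl2, BSA and Tween-20. Reactions were initiated with ADP, 130 uM final. Kinase-Glo Plus luminescence was read after 45 min at RT.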
Giardia FBPA inh: blocks Giardia fructose-bisphosphate aldolase activity. A8B2U2. Potency, µM (highest dose often 59.6 µM), for inactives: top-dose activity, negative = inhibition, most hits filed as inhibitors. purified Giardia FBPA. 290,000 tested, 0.71% active. AID 2451; also: potency is read from the fitted curve at half-maximal effect; nearly all actives have a fitted effect of over 55% in size
Target sequence (A8B2U2 whole entry, looked up): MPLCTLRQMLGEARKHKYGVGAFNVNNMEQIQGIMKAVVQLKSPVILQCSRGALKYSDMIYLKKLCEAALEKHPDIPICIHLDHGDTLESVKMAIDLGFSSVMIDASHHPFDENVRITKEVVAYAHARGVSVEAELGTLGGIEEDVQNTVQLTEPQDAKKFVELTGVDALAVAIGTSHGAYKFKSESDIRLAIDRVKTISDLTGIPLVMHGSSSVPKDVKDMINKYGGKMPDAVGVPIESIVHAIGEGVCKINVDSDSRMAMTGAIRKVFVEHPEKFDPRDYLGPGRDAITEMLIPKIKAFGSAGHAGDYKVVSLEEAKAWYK
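40 nM FBPA preincubated 10 min at RT with compound (up to 57.5 uM final), then substrate plus GAPDH/TPI/NAD/arsenate coupling and diaphorase/resazurin added. Fluorescence read after 20 min at RT, 525/598 nm.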
HCMV antiviral: blocks human cytomegalovirus replication; 410,000 tested, 4.5% active; activity change, negative = inhibition, % at 57.5 µM; HFF cells, HCMV-luciferase reporter, 72 h; stronger effect = lower value; in the data active = activity change below about -60%; inconclusive = no clear call, values can overlap the other calls; inactive = above about -39%
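Inhibition of viral replication was scored as loss of reporter luminescence in HFFs infected with HCMV-luciferase (MOI 1 PFU/cell) for 72 h; compounds tested at 2 doses, normalized to buffer and Salinomycin controls.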
* = called active by the depositor; u = inconclusive; x = no result given; [ ] = another dose, or the depositor's remark. Unless noted, calls follow the shape of the dose curve; as a rule, active = well fitted curve in the direction sought with a large enough effect; inconclusive = small, poorly fitted or top-dose-only effect, or another doubt; inactive = no such curve, though single readings can be large; an effect the other way counts as inactive or inconclusive. % is scaled to controls: 0 for no effect and ±100 for the full control effect.

SMILES	Sm TGR block	RE007 growth inh	FMDV antiviral	TbPYK inhibitor	Giardia FBPA inh	HCMV antiviral
CCCc1nnc(NC(=O)c2cc(=O)c3cc(C)c(C)cc3o2)s1	5.3%	x	-8.9%	4.4%	x	2.6
COc1ccc(OC)c(NC(=O)COC(=O)/C=C/c2ccco2)c1	x	-14.4%	-12.7%	0.0%	x	-17.4
C[C@@H](NC(=O)c1[nH]cnc1C(=O)Nc1cccc(Cl)c1)c1ccccc1	-16.7%	1.1%	0.0%	1.7%	x	-78.6*
Cc1nn(-c2ccc(F)cc2)c(Cl)c1/C=C/C(=O)OCC(=O)Nc1c(F)c(F)c(F)c(F)c1F	0.5%	-0.6%	-16.7%	0.7%	-2.6%	-71.2*
COc1ccc(NC(=S)N(CCCN2CCOCC2)Cc2ccccn2)cc1	3.0%	-20.9%	9.9%	2.1%	-23.1%	-10.8
COCCSc1ccccc1C(=O)Nc1nccs1	-8.8%	-7.9%	x	7.2%	3.9%	25.6
c1coc(-c2nc3c4ccccc4ccn3c2Cc2ccsc2)c1	x	x	x	x	x	58.1
Cc1cc(C)cc(NC(=O)CSc2nc3c([nH]c4ccccc43)c(=O)n2-c2ccc(F)cc2)c1	2.5%	x	0.0%	0.4%	x	-88.0*
CCCCC[C@@H](/C=C/C1C(=O)C=C[C@H]1C/C=C\CCCC(=O)O)OC(C)=O (stereo not given in full)	x	-17.7%	35.5µM*	1.0%	x	112.2
CCN(Cc1ccccc1)C(=O)C(C)OC(=O)c1cc(S(=O)(=O)Nc2c(C)n(C)n(-c3ccccc3)c2=O)ccc1C (stereo not given)	-1.8%	-9.6%	0.5%	-1.2%	3.4%	-32.6
N#CC1=C(N)N2C(=C(C#N)C1c1ccc(Br)cc1)Nc1ccccc12 (stereo not given)	-2.9%	-4.2%	u	-1.1%	0.7%	-100.2*
C=CCOC(=O)/C=C/C(=O)NC(N)=O	1.26µM*	x	-4.4%	-17.7%	-0.2%	19.7
COc1ccc(-c2cc(-c3ccccc3)nc(N)n2)c(O)c1	x	4.1%	12.5%	-10.0%	x	11.9
CCOC(=O)C1CCCN(S(=O)(=O)c2cnc(Cl)c(Br)c2)C1 (stereo not given)	31.6µM*	3.5%	-3.2%	0.0%	4.1%	u
CC[C@@]12CCCN3CCc4c(n(c5ccccc45)[C@](O)(C(=O)OC)C1)C32 (stereo not given in full)	x	x	x	1.8%	4.0%	x
Cc1ccccc1C(=O)NNC(=O)/C=C\C(=O)O	2µM*	5.6%	-17.1%	-10.8%	-17.9%	-21.5
COC(=O)c1c(-c2ccco2)csc1NC(=O)C1CC=CCC1C(=O)O (stereo not given)	44.7µM*	10.1%	53.2%	-7.5%	-1.9%	12.2
COCCCNC(=O)c1cc(-c2cccnc2)nc2ccc(S(=O)(=O)N3CCC(C)CC3)cc12	7.3%	x	16.9%	0.9%	x	62.4
OCCNc1ncnc2c1ncn2[C@H]1CN(Cc2ccc(-c3ccccc3)cc2)C[C@@H](CO)O1	x	1.9%	u	5.1%	x	x
CCOc1ccc(NC(=O)CSc2nccn2C2CCCC2)cc1	6.3%	x	22.1%	-5.4%	x	28.5
Cc1ccc(F)cc1C(=O)N1CCCCC1c1cc(C(=O)Nc2ccncc2)no1 (stereo not given)	x	x	x	x	x	-15.6
COc1ccc(Cl)cc1NC(=O)Cn1c(=O)n(-c2ccc(C)cc2)c(=O)c2ccc(C(=O)NCc3ccccc3Cl)cc21	-14.3%	x	6.8%	1.7%	x	-13.3
C[C@@H]1COc2cc(NCCCN3CCOCC3)ccc2S(=O)(=O)N1	x	x	x	x	x	1.7
c1ccc(-c2nn3c(-c4ccco4)nnc3s2)nc1	25.1µM*	-17.0%	0.1%	-14.3%	8.5%	6.4
COc1cccc(CNc2nc3cc(-c4ccccc4)sc3c(=O)n2C)c1	x	-5.2%[18.4 µM]	0.0%	-1.7%	x	-65.0*
SMILES	Sm TGR block	RE007 growth inh	FMDV antiviral	TbPYK inhibitor	Giardia FBPA inh	HCMV antiviral
O=C(/C=C/c1ccccc1)N1CC2ON=C(c3c(F)cccc3Cl)C2C1 (stereo not given)	x	x	x	x	x	-8.2
COc1ccc(-c2nc(CS(=O)CC(=O)NCc3ccc(C)cc3)c(C)o2)cc1OC (stereo not given)	39.8µM*	-9.9%	-6.4%	2.3%	-5.9%	x
OCCC1CN(Cc2ccc3cc(Cl)ccc3n2)CCN1Cc1ccsc1 (stereo not given)	35.5µM*	-10.3%	u	-10.5%	-14.6%	-30.2
CCCC1C2C(=O)N(c3ccccc3)C(=O)C2ON1c1ccccc1 (stereo not given)	3.4%	-8.5%	1.3%	0.5%	7.3%	45.9
CCCCCC(=O)Nc1nc(C)c(-c2csc(Nc3cc(Cl)ccc3OC)n2)s1	-28.6%	0.8%	-17.5%	1.1%	-2.4%	-36.3
CC(C)(C)C(=O)Nc1cc2nn(-c3ccccc3)nc2cc1Cl	-7.0%	-22.1%	50.1µM*	0.9%	-0.9%	-87.8*
Cc1ccc(C(=O)O)cc1NC(=S)NC(=O)c1ccc(-c2ccc(Cl)cc2)o1	10µM*	6.6%	0.0%	3.9%	-13.6%	11.6
COc1cccc(-n2c(SCC(=O)N3CCCCC3)nc3c([nH]c4ccccc43)c2=O)c1	3.0%	1.0%	-13.4%	0.4%	5.3%	16.6
c1cc2c(cc1-c1[nH]ncc1CN1CC3C[C@@H]4CC1C[C@H](C3)C4)OCO2	1.0%	6.3%	4.1%	-1.9%	u	-69.4*
COc1ccc(C)cc1NC(=O)C(=O)NCC(c1cccnc1)N1CCN(c2ccccc2F)CC1 (stereo not given)	-0.5%	x	u	-6.9%	x	-24.3
CCCS(=O)(=O)NCc1c(C)ncc2c1CCN(C(=O)/C=C/c1cccc(Cl)c1)C2	x	x	-10.9%	x	x	x
CCC1CN(CCC(=O)N2CCCN(C(=O)c3ccco3)CC2)Cc2cc(OC)ccc2O1 (stereo not given)	x	x	-10.9%	x	x	x
CCC(=O)N1c2nc(C(C)C)nn2C2(CCCCC2)[C@@H]2CCCC[C@@H]21	6.8%	x	u	6.5%	x	-19.6
COc1ccccc1N1CCN(S(=O)(=O)c2ccc3c(c2)CCCN3C(C)=O)CC1	7.1%	x	-8.1%	-7.9%	x	-13.2
CN1CCN(c2cc(-c3ccoc3)ncn2)CC1	x	x	-11.7%	x	-1.6%	x
COc1ccc2c(c1)Cc1sc(NC(=O)c3ccc(Cl)cc3)nc1-2	-25.2%	x	-18.8%	-25.7%	x	-63.2*
C#CCOCCOCCOCCNc1nc(N2CCN(C(=O)[C@H]([C@@H](C)CC)n3cc([C@@H](N)CC(C)C)nn3)CC2)nc(N2CCN(C(=O)[C@H]([C@@H](C)CC)n3cc([C@@H](N)CC(C)C)nn3)CC2)n1	28.2µM*	12.5%	-3.2%	-1.9%	-10.3%	-8.6
Cc1ccc(C)c(C(=O)Nc2nc3ccccc3[nH]2)c1	3.9%	0.2%	37.6%	3.3%	-9.6%	43.2
CCCc1nc2c(C)cc(Br)cn2c1Cc1cccc(Cl)c1	x	x	x	x	x	67.8
COc1ccc(OC)c(C(C[N+](=O)[O-])c2c(C)cc3ccccn23)c1 (stereo not given)	-34.3%	u	22.4µM*	-21.8%	-3.2%	48.3
COc1cc(C)c(CN2C[C@H](Sc3ccccn3)C[C@H]2C(=O)N(C)C)cc1C	x	x	4.4%	x	x	x

High-throughput results from PubChem.
